FMDV antiviral: foot and mouth disease virus antiviral activity. FMDV antiviral cell-based qHTS. AID 1159524. 1.2% of 410,000 active. Potency, µM (top dose mostly 57.9 µM), inactives show top-dose activity change, negative = inhibition, hits mostly inhibitors; calls by dose curve; tested in HEK293T cells; note: read-out not given here; potency is the fitted concentration of half-maximal effect; nearly all actives have a fitted effect of over 45% in size
HCV inhibitor: blocks hepatitis C virus; Huh7.5.1 HCVcc-Cre infection, luciferase reporter, 44 h; Potency, µM (doses to about 41.8 µM), for inactives: top-dose activity change, negative = inhibition, usual class: inhibitors; 3.4% of 340,000 active; AID 651820; active = well fitted inhibition curve with a large enough effect; inconclusive = small, poorly fitted or top-dose-only effect, or another doubt; inactive = no such curve, though single readings can be large or run the other way; note: potency is the fitted concentration of half-maximal effect
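Reporter virus HCVcc-Cre (~0.5 moi) infects cells exposed to compound; seeding density 1,000 cells/well with 4 h settling beforehand. Luminescence, 15 sec read, taken 44 h post-infection following a 15 min RT substrate incubation.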
MARV entry inh: inhibitors of Marburg virus binding or cell entry; 1.8% of 300,000 active; Potency, µM (highest dose often 37.8 µM), for inactives: at the top dose activity change, negative = inhibition, actives largely listed as inhibitors; Marburg virus pseudotyped entry inhibition, cell reporter; calls by dose curve; tested in HEK293 cells; note: potency is the fitted concentration of half-maximal effect
HCMV antiviral: blocks human cytomegalovirus replication; HFF cells, HCMV-luciferase reporter, 72 h; stronger effect = lower value; activity change, negative = inhibition, % at 57.5 µM; 4.5% of 410,000 active; in the data active = activity change below about -60%; inconclusive = no clear call, values can overlap the other calls; inactive = above about -39%
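Luciferase read-out from HCMV-luciferase-infected HFFs (MOI 1 PFU/cell) 72 h post infection at 37C; compounds added after 16 h cell attachment; activity normalized between buffer-only basal and Salinomycin (10uM) inhibitor controls.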
LASV entry inh: inhibitors of Lassa virus binding or cell entry; Lassa virus pseudotype entry inhibition, cell reporter; 1.2% of 300,000 active; Potency, µM (doses to about 37.9 µM), inactives show top-dose activity change, negative = inhibition, actives largely listed as inhibitors; calls by dose curve; tested in HEK293 cells; note: potency is the fitted concentration of half-maximal effect; nearly all actives have a fitted effect of over 50% in size
* = called active by the depositor; u = inconclusive; x = no result given; + = active, no number; [ ] = remark or other dose. An excerpt weighted towards active compounds, which were near 7.9% of everything screened. % is set by controls: 0 for no effect and ±100 for the full control effect.

SMILES	FMDV antiviral	HCV inhibitor	MARV entry inh	HCMV antiviral	LASV entry inh
C[C@]12CC[C@@H]3c4ccc(O)cc4CC[C@H]3[C@@H]1CCC2=O	-16%	-8%[8.37 µM]	u	47	u
CCOC(=O)c1c(C)oc2c1c(C(c1ccncc1)N1CCOCC1)c(O)c1ccccc12 (stereo not drawn)	0%	13µM*	u	127	u
CCOc1cc(NS(=O)(=O)c2ccccc2)c(OCC)cc1NC(=O)c1ccco1	-15%	-7%	-14%	-101*	-6%
CCOc1ccc(C(=O)Nc2ccc(N3CCN(C(C)=O)CC3)cc2)cc1[N+](=O)[O-]	-25%	-18%	x	-33	x
CCN(CC)c1ccc(/C=N/N=C(c2ccccc2)c2ccccc2)c(O)c1	-18%	u	u	3	10µM*
CCOc1ccc(CN(C)Cc2cc(=O)oc3c(C)c(C)ccc23)cc1OC	u	11µM*	u	-15	u
CCCSc1ccccc1C(=O)N1CCN(C(=O)c2ccco2)CC1	-9%	3%	-24%[46.1 µM]	-101*	u
O=C(NNC1=Nc2ccccc2SC1)c1ccccc1F	-3%	14µM*	u	-86*	u
COc1ccc(CCNC2=C(Cl)C(=O)N(CCc3ccc(OC)c(OC)c3)C2=O)cc1OC	10µM*	2.5µM*	u	44	u
Cc1ccc(C(=O)NCc2ccco2)cc1S(=O)(=O)Nc1cccc(C)c1C	-101%	u	21µM*	0	u
N#Cc1nc(-c2ccc(COc3ccc(Cl)cc3)o2)oc1N1CCCCC1	u	x	-1%[46.1 µM]	-27	-3%[46.1 µM]
CCOc1ccc(CCNC(=O)c2ccc3c(c2)N(Cc2ccccc2)C(=O)c2ccccc2S3=O)cc1OCC (stereo not drawn)	-28%	x	u	-32	u
CCN(CC)CCNC(=O)c1ccc(-c2nc(CN3CCc4ccccc43)c(C)o2)cc1	u	x	x	u	-3%[46.1 µM]
COc1cccc(F)c1C(C[N+](=O)[O-])c1c(N)n(C)c(=O)n(C)c1=O (stereo not drawn)	32µM*	7.9µM*	x	-100*	x
Cc1ccc(S(=O)(=O)N2CCOC23CCN(S(=O)(=O)c2c(C)cc(C)cc2C)CC3)cc1	-1%	u	u	-98*	u
CCN(C(=O)CSc1nc2ccccc2nc1Cc1cccc(OC)c1)c1cccc(C)c1	-24%	x	x	13	7.1µM*
CN(C(=O)c1cccc(NC(=O)Cc2ccc(NC(=O)C3CCCN(C(=O)C4CCCC4)C3)cc2)c1)C1CCCC1 (stereo not drawn)	u	10µM*	x	-8	x
COCCNC(=O)C1CCCN(C(=O)c2ccnc(Cl)c2)CC1 (stereo not drawn)	-15%	x	x	-69*	x
CC(=O)c1cccc(S(=O)(=O)Nc2cccc(S(=O)(=O)NC3=NCCC3)c2)c1	51%	7%	36%	-84*	-2%
c1ccc(C2=Nn3c(Cn4nnc5ccccc54)nnc3SC2)cc1	6%	9%	1%[46.1 µM]	9	13%
CCCCc1ccc(NC(=O)CSC2=C(C#N)C(c3ccco3)C3=C(CCCC3=O)N2)cc1 (stereo not drawn)	u	u	u	-32	u
CCOC(=O)C1(CCOC)CCN(C/C=C/c2ccccc2OC)CC1	u	11µM*	x	10	x
COc1ccc(-c2nc3c(c(=O)[nH]c(=O)n3Cc3ccccc3)n2CCO)cc1	-19%	-10%	-1%[46.1 µM]	2	2.2µM*
Cc1ccc(NC(=O)c2cnc(SCC(=O)N3CCOCC3)n(C)c2=O)cc1	40%	x	x	59	20%[46.1 µM]
CCC(=NCCOc1ccc(Cl)cc1)c1c(O)n(C)c(=O)n(C)c1=O	25µM*	14%	-24%	u	2%
SMILES	FMDV antiviral	HCV inhibitor	MARV entry inh	HCMV antiviral	LASV entry inh
O=Cc1cc2ccccc2nc1SCc1ccc(Cl)cc1	-21%	u	u	-82*	10µM*
O=C(NCCS(=O)(=O)NCc1ccccc1)c1ccc2c(c1)OCO2	5%	6%	1%[46.1 µM]	-3	20%
COc1ccc(/C=N/N=C2/NC(=O)C(CC(=O)O)S2)cc1OCc1ccc(Cl)cc1Cl (stereo not drawn)	-15%	24%	1.1µM*	-35	-4%
COc1ccc(C(C)NC(=O)CCc2ccccc2)cc1 (stereo not drawn)	13%	23%	-1%	-9	-15%
COc1cc(OC)c(NC(=O)Cn2cccc2)cc1Cl	17%	-8%	u	-17	5%
Cc1ccc(C(=O)NC2CC3CCCC(C2)N3Cc2ccccc2)cc1 (stereo not drawn)	-16%	9%	-16%	61	-2%
CCCNC(=O)C1CCC(Cn2c(=O)c3sccc3n(CC(=O)N3CCCC3)c2=O)CC1 (stereo not drawn)	0%	x	x	6	-2%[46.1 µM]
COc1ccccc1NC(c1cccnc1)c1ccc2cccnc2c1O (stereo not drawn)	-30%	u	u	-2	u
COc1ccc(N2CCN(CCCn3c(=S)[nH]c4ccccc4c3=O)CC2)cc1	1%	u	x	-72*	x
CC(=O)Nc1ccc(NC(=O)C(C)OC(=O)C2(c3ccc(F)cc3)CCCC2)cc1 (stereo not drawn)	25µM*	u	x	-29	x
CC(=O)c1c(C)oc2ccc(N(C(=O)Oc3ccccc3)S(=O)(=O)c3ccc(Br)cc3)cc12	6%	x	28%[46.1 µM]	11	13%[46.1 µM]
COc1ccc2ncc3c(-c4ccccc4)nn(-c4ccc(C)c(C)c4)c3c2c1	-13%	x	2%[46.1 µM]	-8	6%[46.1 µM]
COc1cccc(CNC(=O)c2cc3oc4ccccc4c3n2C)c1OC	-1%	u	u	-35	5.6µM*
Cc1ccc(O)c(/C=N/NC(=O)Cc2ccc(Cl)cc2)c1	-5%	u	x	-99*	x
CCc1cnc2c(c1SCC(=O)Nc1ccc(C)cc1C)c(=O)n(C)c(=O)n2C	-23%	x	x	2	18%[46.1 µM]
COc1cc(C2CC(=O)c3c([nH]c(C(=O)OC4CCCCC4)c3C)C2)cc(OC)c1OC (stereo not drawn)	11µM*	x	x	-39	6.3µM*
Cn1cc(/C=N/n2cnc3scc(-c4ccc(Cl)cc4)c3c2=O)c2ccccc21	-24%	5.6µM*	u	u	u
O=C(CSc1nc(C2CCCCC2)nc2ccccc12)N1CCCC1	-16%	-26%	u	-101*	u
C=CCNC(=O)N1CCc2nc(CCCC)c3c(c2C1)CO[C@@H](C)C3	x	x	-18%[14.2 µM]	x	x
Cc1ccc(CSc2nnc(SCC(=O)N/N=C/C=C/c3ccccc3[N+](=O)[O-])s2)cc1	0%	13%	u	-78*	u
O=C(NC(=S)NNC(=O)[C@H]1C[C@@H]1c1ccccc1)c1ccc(F)cc1	-19%	-30%	x	9	x
COc1ccc(-c2sc3cc4c(cc3c2C#CCO)OCO4)cc1	-25%	11µM*	x	-16	x
Clc1ccccc1CN1CCN(c2ccccc2)CC1	0%	-9%	-22%	8	8%
COc1cc(OC)c(C(=O)Nc2cc(Cl)ccc2-n2cncn2)cc1OC	-28%	13µM*	-3%[46.1 µM]	28	-1%
Cc1ccccc1C(=O)n1nc(-c2cccnc2)nc1NCc1ccc(F)cc1	u	x	u	-5	15%[46.1 µM]
O=[N+]([O-])c1cc(S(=O)(=O)N2CCCCCC2)ccc1Cl	-27%	11µM*	u	u	u

High-throughput results deposited in PubChem BioAssay by National Center for Advancing Translational Sciences (NCATS).
